# Reference: ChEMBL document CHEMBL3433997, “St. Jude Leishmania screening dataset” (2016)
# Target: Solute carrier family 2, facilitated glucose transporter member 1 (Homo sapiens) (UniProt P11166)
# Experiment: ST_JUDE_LEISH: Cytotoxicity at 2uM final concentration against transgenic Leishmania Mexicana promastigotes LmGLUT1 that are glucose transport deficient and complemented with the human glucose transporter GLUT1. Activity is measured by DNA content using SYBR green in vitro
# Type: functional
# Chain of Solute carrier family 2, facilitated glucose transporter member 1 (Homo sapiens) (P11166 whole entry): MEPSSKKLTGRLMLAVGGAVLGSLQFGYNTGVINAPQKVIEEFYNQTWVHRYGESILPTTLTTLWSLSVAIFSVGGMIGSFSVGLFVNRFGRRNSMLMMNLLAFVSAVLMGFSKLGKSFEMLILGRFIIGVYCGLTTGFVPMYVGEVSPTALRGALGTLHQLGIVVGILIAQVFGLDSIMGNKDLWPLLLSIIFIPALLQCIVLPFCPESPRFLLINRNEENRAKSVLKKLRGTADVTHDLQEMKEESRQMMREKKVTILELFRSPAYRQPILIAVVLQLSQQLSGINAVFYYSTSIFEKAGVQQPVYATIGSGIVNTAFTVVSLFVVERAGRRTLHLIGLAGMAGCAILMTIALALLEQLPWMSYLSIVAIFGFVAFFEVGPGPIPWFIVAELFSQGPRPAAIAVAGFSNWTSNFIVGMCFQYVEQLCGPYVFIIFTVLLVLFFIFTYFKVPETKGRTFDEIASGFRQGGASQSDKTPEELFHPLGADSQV
row,SMILES,inhibition
1,O=C(Nc1ccc(-c2cccc(-c3nc4cc(C(F)(F)F)ccc4[nH]3)c2)cc1)c1cccnc1,0.28%
2,CCCc1cn2c3c(cc(C(=O)N[C@@H](Cc4ccccc4)[C@H](O)CNC4CCOCC4)cc13)N(C)S(=O)(=O)CC2,0.07%
3,CCc1cn2c3c(cc(C(=O)N[C@@H](Cc4ccccc4)[C@H](O)CNC4CCCCC4)cc13)N(C)S(=O)(=O)C2,2.09%
4,NS(=O)(=O)c1cccc(N/C=C2\C(=O)Nc3ccc(S(=O)(=O)Cc4c(Cl)cccc4Cl)cc32)c1,4.04%
5,CCCCCN1CCCN(Cc2cccc(NC(=O)c3ccc(Cl)c(Cl)c3)c2)CC1,-3.68%
6,O=C(/C=C/c1ccc(Cl)c(Cl)c1)NCCCCCCN1CCN(C(=O)Nc2ccc(C(F)(F)F)cc2)CC1,2.86%
7,CC(=NNC(=N)N)c1ccc2c(ccc3ccccc32)c1,2.47%
8,CC(=O)C1=NN(c2ccc(Cl)cc2)C(c2cccs2)N1c1ccccc1 (centres undefined),1.62%
9,Cc1cc(C2CCN(CCCCNC(=O)c3ccc(-c4ccc(C(F)(F)F)cc4)cc3)CC2)c(C)cc1OCCO,5.21%
